This is an account of results in ChEMBL document CHEMBL3988442, “University of Dundee, Small-Polar-MMV Screening Library” (2021).

In all, about 69,000 compounds went through this assay and about 950 (1.4%) showed an effect of 50% or more. The entries come from a sample that favours strong results as a whole.

The assay deals with Mycobacterium tuberculosis. Briefly: Cornell M. t heat shock assay. Further: in the data most compounds retested in dose-response had high values. The arrangement: dose or concentration left out as unconfirmed. Type of assay: functional, organism-based.
In the case of `CCOCc1cnc2n1CCN(C(=O)Cc1cccs1)C2C` (stereo unspecified), the “Percent Effect” value was -15.31%.
As to `CCc1nc(NCc2ccccn2)c2c(n1)c(C)nn2C`, the “Percent Effect” value is given as -15.98%.
Turning to `CCn1c(CN(C)C)nnc1C1CCN(c2nccc(NC)n2)CC1`, the “Percent Effect” value is reported as -31.54%.
To `CCCn1cc(-c2cc(-c3ccoc3)c(C#N)c(N)n2)c(C)n1` belongs 75.39%.
For the molecule `O=C(O)C(F)(F)F.c1cn2c(n1)CN(Cc1ccsc1)CC(Cn1cncn1)C2` (stereo unspecified), the “Percent Effect” value was determined as -22.01%.
Regarding `COc1cccc(CNCc2nc3ccccc3c(=O)[nH]2)c1`, the “Percent Effect” value was determined as 81.36%.
Consider `C=Cc1ccc(CN2CCCC3(CNC(=O)c4ccccc4O3)C2)cc1` (stereo unspecified), for which the “Percent Effect” value was -6.668%.
Turning to `Cl.Nc1cnn(CC(=O)N2CCCCC2)c1`, the “Percent Effect” value is recorded as -8.542%.
On to `O=c1oc2ccccc2n1CCN(CC1CCOC1)C1CC1` (stereo unspecified), for which the “Percent Effect” value is reported as -26.82%.
Under `CCc1cc(C(=O)N2CCCC(Cc3ccc(NC)nn3)C2)on1` (stereo unspecified) stands -39.14%.
In the case of `COC(=O)CCC(=O)N1CCCC2(CCCN2Cc2cccc(F)c2)C1.O=C(O)C(F)(F)F` (stereo unspecified), the “Percent Effect” value is 3.912%.
Regarding `CSc1ncccc1C(=O)N1C[C@H]2CC[C@@H]1CN(C(=O)N(C)C)C2`, the “Percent Effect” value was -1.597%.
As to `CCCS(=O)(=O)NCCn1ccc(-c2cccs2)n1`, the “Percent Effect” value is -4.478%.
Under `COc1ccccc1C(=O)N1CC(=O)N(Cc2ccco2)CC(O)C1` (stereo unspecified) stands 54.55%; under `COc1ccc2[nH]cc(C(=O)N3CC[C@H](CO)[C@@H](O)C3)c(=O)c2c1`, -0.5763%; under `CCc1cc(=O)n(CCNC(=O)Nc2ccc(OC(F)(F)F)cc2)cn1`, 32.6%.
On to `Cc1cc(C)n(CC2CCCN2CCS(=O)(=O)c2ccccc2)n1` (stereo unspecified), for which the “Percent Effect” value is 25.73%.
Under `COc1ccc(C)cc1CN1CCN(Cc2nccn2C)CC1` stands 1.633%.
Turning to `O=C(O)C(F)(F)F.O=C(O)C(F)(F)F.c1cncc(CN2CCc3ncnc(C4CCOC4)c3CC2)c1` (stereo unspecified), the “Percent Effect” value was -9.628%.
To `CCn1ccnc1CNc1nccc(-c2c(C)nn(C)c2C)n1` belongs 4.641%; to `CN1Cc2ccccc2CC2(CCN(CCO)CC2)C1=O.O=C(O)C(F)(F)F`, 19.63%.
Consider `CC(C)=CCN1C(=O)[C@H]2CC[C@@H]1CN(Cc1cccnc1N)C2`, for which the “Percent Effect” value is listed as 105.7%.
To `Cn1ccnc1CN1CCC2(CC(=O)N(c3cncnc3)C2)C1.O=C(O)C(F)(F)F` (stereo unspecified) belongs 8.638%; to `CS(=O)(=O)N1CCCC(c2nc(-c3ccccc3)c[nH]2)C1` (stereo unspecified), -20.18%; to `c1ccc(OCCNCc2cccs2)nc1`, -4.17%.
Consider `CSc1[nH]nc(NC(=O)c2ccccc2)c1C#N`, for which the “Percent Effect” value is reported as -4.998%.
Regarding `Cc1ccc(N2CCCC(c3[nH]ncc3Cc3ccccc3)C2)nn1` (stereo unspecified), the “Percent Effect” value is 8.561%.
To `COCC(=O)NCc1cc(=O)n2c(n1)CN(CC1CC1)CCC2.O=C(O)C(F)(F)F` belongs 0.2802%; to `Cc1csc(CN2CC[C@H]3C[C@H](c4nc(C)no4)O[C@@H]3C2)n1.O=C(O)C(F)(F)F`, -42.3%.
In the case of `O=C(NC1CCCC1)[C@@H]1CN(Cc2nccs2)C[C@H]2OCC[C@H]21.O=C(O)C(F)(F)F.O=C(O)C(F)(F)F`, the “Percent Effect” value is reported as -17.32%.
Consider `Cl.Fc1ccccc1CNc1ccnc(C2CCNCC2)c1`, for which the “Percent Effect” value stood at -7.114%.
For `O=C(CCc1ccco1)Nc1cc(C(F)(F)F)c[nH]c1=O`, the “Percent Effect” value is on record as -7.508%.
As for `CCN1CC(O)CN(C(=O)c2ccc(SC)cc2)CC1=O` (stereo unspecified), the “Percent Effect” value turned out to be 25.41%.
For `CC(C)NC(=O)N1CCc2ncc(CN3CCOCC3)n2CC1.O=C(O)C(F)(F)F`, the “Percent Effect” value was -16.24%.
In the case of `CC[C@H]1CN2CC[C@H]1C[C@@H]2CNCc1ccc(OC)cc1`, the “Percent Effect” value is recorded as -7.267%.
`Cc1c(Cl)c(CN2CCCC2Cn2cncn2)nc2ccccc12` (stereo unspecified): the “Percent Effect” value was found to be 54.06%.
Turning to `CN1CCCC1c1cccc(Cc2ccccc2F)n1` (stereo unspecified), the “Percent Effect” value worked out at 69.94%.
For the molecule `Cc1cc(NC(=O)CN2C(=O)CC(C)(C)c3ccccc32)no1`, the “Percent Effect” value was 6.008%.
Regarding `COc1ccccc1C1CCN(c2ccc3cc[nH]c3n2)CC1`, the “Percent Effect” value was -1.592%.
In the case of `Cc1nc(CN2C(=O)C[C@H]3[C@H]2CCN3CC2CCOC2)cs1.O=C(O)C(F)(F)F` (stereo partly specified), the “Percent Effect” value turned out to be -4.028%.
As to `CC(C)Cc1ncc2c(n1)CN(c1nccc(N(C)C)n1)C2`, the “Percent Effect” value is listed as 7.671%.
With `Cc1cccc(CN2CC[C@@H]3[C@@H]2CCN3C(=O)Cc2ccsc2)n1.O=C(O)C(F)(F)F.O=C(O)C(F)(F)F`, the “Percent Effect” value was -13.99%.
As for `COC(=O)Cn1c(=O)nc2n1C(=O)N(c1ccc(Br)cc1)C2`, the “Percent Effect” value is 18.41%.
For `CCCn1cnnc1CNC(=O)C1COc2ccc(OC)cc2C1` (stereo unspecified), the “Percent Effect” value is given as -18.38%.
Consider `CCCC(=O)Nc1ccc2c(c1)C1(CCOCC1)CN2CCOC.O=C(O)C(F)(F)F`, for which the “Percent Effect” value is on record as 15.62%.
Turning to `COC(C(=O)NCc1c(C)nc2cc(=O)[nH]n2c1C)c1ccccc1` (stereo unspecified), the “Percent Effect” value amounted to 5.148%.
Under `c1csc(N2CCCN(Cc3noc(C4CC4)n3)CC2)n1` stands -6.96%; under `Cc1nc(NC2CCCC2)cc(C2CCN2C(=O)c2ccccn2)n1` (stereo unspecified), -9.873%.
As for `Cc1ccc(C(C)N(C)Cc2nc3c(cnn3C)c(=O)[nH]2)s1` (stereo unspecified), the “Percent Effect” value turned out to be 59.53%.
Take `O=C(O)C(F)(F)F.O=C([C@H]1C[C@H]2OCC[C@H]2N(CCc2ccccc2)C1)N1CCCO1`: the “Percent Effect” value was -5.073%.
Regarding `Cl.O=C1CC2(CCNCC2)C(=O)N1c1cccc(F)c1`, the “Percent Effect” value was found to be -6.229%.
Under `O=C1CCNC(=O)N1CC(=O)N1CCC1c1ccc(F)cc1` (stereo unspecified) stands 51.34%.
To `Cl.O=C(C1CCCC1)N1C[C@@H](c2ccsc2)[C@@H]2CN(C3CCCC3)CC[C@@H]21` belongs 3.962%; to `Cc1cnn(CCNCc2csc(C)n2)c1`, 4.294%; to `C[C@H](N)Cn1nc(-c2cccs2)oc1=O.Cl`, -14.47%.
On to `O=C(CCN1CCC(C(=O)c2cc(F)ccc2F)CC1)NC1CC1`, for which the “Percent Effect” value was -9.281%.
Under `O=C1CCCC2=C1C(c1ccc(Cl)cc1Cl)Nc1nonc1N2` (stereo unspecified) stands 15.96%; under `Cc1ccc(CN2Cc3ccccc3O[C@]3(CC[C@H](CO)CC3)C2)s1.Cl`, -7.456%.
In the case of `CC(C)CCN1C2(CCN(Cc3nccs3)C2)c2ccccc2S1(=O)=O.O=C(O)C(F)(F)F` (stereo unspecified), the “Percent Effect” value is 47.98%.
Consider `COc1ccc(-c2nc(CNCCn3cccn3)cs2)cc1`, for which the “Percent Effect” value is recorded as 106.9%.
In the case of `COCCN(CCc1ccccc1)Cc1nc2c(cnn2C)c(=O)[nH]1`, the “Percent Effect” value is listed as 50.74%.
For `Cc1cccnc1C(Cc1ccsc1)NCc1cnc(N(C)C)nc1` (stereo unspecified), the “Percent Effect” value is 69.2%.
With `COc1cc(CN2CCCC2)ccc1Oc1ncccc1C(F)(F)F`, the “Percent Effect” value is given as -12.36%.
For `Cc1cnc(N2CCc3c(CNc4ccnc(C)n4)cncc3C2)nc1.Cl`, the “Percent Effect” value worked out at 12.07%.
Regarding `O=C(O)C(F)(F)F.O=C(O)C(F)(F)F.c1cncc(COCc2nnn3c2CN(Cc2ccsc2)CC3)c1`, the “Percent Effect” value was determined as -26.71%.
As for `NC(=O)NC(=O)CN1CCN(c2nccs2)CC1`, the “Percent Effect” value is -3.548%.
Under `O=C(c1cccnc1SCc1ccccc1)N1CC[C@@H](O)C1` stands 7.782%.
Turning to `Cc1noc(C)c1CN1CCC2(CC1)NC(=O)CC2c1ccccc1.O=C(O)C(F)(F)F` (stereo unspecified), the “Percent Effect” value is 5.51%.
Under `Cc1cs/c(=N/C(=O)c2csc(NCC(C)C)n2)[nH]1` stands 102.2%; under `COCCCNC(=O)Cn1c(C)cc(=O)n2nc(-c3cccs3)nc12`, 14.25%.
On to `CC(C)CCNC(=O)c1csc(NC2CC2)n1`, for which the “Percent Effect” value is reported as 43.35%.
As for `CC(C)CCN1C[C@H]2C[C@H](C(=O)N3CCCC3)[C@@H](C1)O2.O=C(O)C(F)(F)F`, the “Percent Effect” value is on record as 37.85%.
Take `CC1CCN(C(=O)[C@H]2CC[C@@H]3[C@@H](CCN3Cc3nccs3)O2)CC1.O=C(O)C(F)(F)F`: the “Percent Effect” value came to -10.06%.
As to `CC(Cn1cccn1)NCc1csc(-c2ccc3c(c2)OCO3)n1` (stereo unspecified), the “Percent Effect” value is 35.45%.
Under `Cn1nc(C2CCCN(C(=O)CO)C2)cc1O` (stereo unspecified) stands 54.18%; under `COc1cc(C(=O)NS(=O)(=O)c2cncc(Br)c2)cc(Cl)c1OC`, -14.73%; under `CCc1nc(N)nc(N2CCCC3(CN(C)C(=O)O3)C2)c1C` (stereo unspecified), -1.052%.
Consider `Cc1cc(NCCN)nc(-c2ccccc2O)n1`, for which the “Percent Effect” value is reported as 74.35%.
In the case of `Cc1cccc(-c2ccc(C(=O)N3CCN(C(C)C)CC3)c(=O)[nH]2)c1`, the “Percent Effect” value is given as 7.848%.
Consider `CCc1ncnc2c1CCN(C(=O)c1ccccn1)CC2.O=C(O)C(F)(F)F`, for which the “Percent Effect” value was -22.3%.
As to `CCCc1noc(CN2CCCC2c2ccsc2)n1` (stereo unspecified), the “Percent Effect” value is given as 4.131%.
Regarding `COc1ccc(CN2Cc3nnn(C)c3C(COCCN(C)C)C2)cc1.O=C(O)C(F)(F)F.O=C(O)C(F)(F)F` (stereo unspecified), the “Percent Effect” value is -24.51%.
Consider `COCCN1CCCC12CCN(C(=O)CC1CCCC1)CC2.O=C(O)C(F)(F)F`, for which the “Percent Effect” value is recorded as -21.16%.
For `CCC(N)C(=O)N1CCC(OCc2ccc(Cl)c(Cl)c2)CC1.Cl` (stereo unspecified), the “Percent Effect” value is 20.26%.
In the case of `CCS(=O)(=O)N1CC(=O)N(Cc2ccccc2OC)CC(O)C1` (stereo unspecified), the “Percent Effect” value is reported as 62.67%.
With `CO[C@@H]1CO[C@@]2(CCCN(Cc3nc(C)cs3)C2)C1.O=C(O)C(F)(F)F`, the “Percent Effect” value is listed as 0.7459%.
Regarding `CN(CCc1ccccn1)S(=O)(=O)N1CCCC1c1ccco1` (stereo unspecified), the “Percent Effect” value is 16.77%.
On to `CC(c1cccc(-c2ncccc2C#N)c1)N(C)C` (stereo unspecified), for which the “Percent Effect” value stood at 73.93%.
Under `CCc1cc(NCCNc2ccncc2C)n2nc(C)c(C)c2n1` stands 10.67%; under `NCC(c1ccc(Cl)cc1)N1CCc2sccc2C1` (stereo unspecified), 22.77%; under `Cc1ccc(N2CC[C@H]3O[C@H](C(=O)NCc4ccco4)CC[C@H]32)nn1.O=C(O)C(F)(F)F`, -36.19%.
